Common to all, as to format: functional
Test [1] concerns Plasmodium falciparum. In words: GSK_TCMDC: Inhibition of Plasmodium falciparum 3D7 in whole red blood cells, using parasite LDH activity as an index of growth. Test compounds present at 2uM.
Test [2] has as its system Plasmodium falciparum. In words: GSK_TCMDC: Inhibition of Plasmodium falciparum Dd2 in whole red blood cells, using parasite LDH activity as an index of growth. Test compounds present at 2uM.
The next test concerns HepG2. In words: GSK_TCMDC: Percent inhibition of human HepG2 cell line. Test compounds present at 10uM.

With `CC(O)C(=O)O.CCOc1ccc2nc3cc(N)ccc3c(N)c2c1`, the values for the Inhibition in the test with Plasmodium falciparum [1], with Plasmodium falciparum [2] and in the test on HepG2 were 98%, 70% and 8%, respectively.
In the case of `O=C(NCc1ccc(C(=O)NC2CCCCCC2)cc1)c1ccc(O)c(-c2ccc(Cl)c(Cl)c2)c1`, the values for the Inhibition in the test on Plasmodium falciparum [1], with Plasmodium falciparum [2] and with HepG2 were 83%, 21% and 0%, respectively.
As to `Br.Oc1ccc(CCNCCCCCCNCCc2ccc(Cl)cc2)c(Cl)c1O`, the Inhibition is listed as 100% with Plasmodium falciparum [1], 30% in the test with Plasmodium falciparum [2] and 23% with HepG2.
Take `O=C(O)C(F)(F)F.Oc1ccc(CCNc2nc(NCc3ccccc3-c3ccc(C(F)(F)F)cc3)nc(N3CCCNCC3)n2)cc1`: the Inhibition with Plasmodium falciparum [1] came out at 95%; in the test on Plasmodium falciparum [2] it was 2%; in the test on HepG2 it was 12%.
Consider `COc1ccc(OC)c2c1CC1NCC2c2c(OC)ccc(OC)c21.Cl` (stereo not given), for which the Inhibition is 99% with Plasmodium falciparum [1], 3% in the test on Plasmodium falciparum [2] and 2% in the test on HepG2.
As for `COc1ccc2nccc(N3CCC(SCCNCc4ccc5c(n4)NC(=O)CO5)C3)c2n1.Cl` (stereo not given), the Inhibition with Plasmodium falciparum [1] is 100%; in the test on Plasmodium falciparum [2], 9%; in the test on HepG2 it was 30%.
The like results for `Br.CC1(C)NC(N)=NC(=N)N1OCCCNC(=O)c1ccc([N+](=O)[O-])cc1` were, in that order, 92%, 97% and 57%.
Turning to `CC(C)CC1c2[nH]c3ccccc3c2CCN1C(=O)CCc1ccccc1` (stereo not given), the Inhibition with Plasmodium falciparum [1] was found to be 92%; with Plasmodium falciparum [2], 82%; in the test on HepG2, 0%.
For `COc1cc(NCC(CN)Cc2ccc3c(c2)OCO3)nc2ccccc12.Cl` (stereo not given), the Inhibition with Plasmodium falciparum [1] is 94%; with Plasmodium falciparum [2] it was 6%; in the test on HepG2 it was 41%.
Regarding `CCc1ccc(NC(=O)N(CCCn2ccnc2)Cc2csc(-c3ccc(CNCc4ccccc4)cc3)n2)cc1.O=C(O)C(F)(F)F`, the Inhibition with Plasmodium falciparum [1] amounted to 100%; in the test with Plasmodium falciparum [2], 39%; with HepG2, 9%.
Turning to `CCC(C)c1ccc(O)c(NC(=O)c2cncc(Br)c2)c1` (stereo not given), the Inhibition with Plasmodium falciparum [1] worked out at 100%; in the test on Plasmodium falciparum [2], 16%; with HepG2, 0%.
Regarding `CC(C)Cc1cn(-c2nc(-c3nc4ccccc4[nH]3)cs2)c2cc(Cl)ccc12.Cl`, the Inhibition in the test with Plasmodium falciparum [1] was found to be 99%; in the test with Plasmodium falciparum [2], 68%; with HepG2, 9%.
Take `CC(C)Cn1cc(C2CCN(CCN3CCC(CNC(=O)c4ccc(NC(=O)c5cc(Cl)cc(Cl)c5)cc4)CC3)CC2)c2ccccc21`: the Inhibition in the test on Plasmodium falciparum [1] is recorded as 91%; in the test on Plasmodium falciparum [2], 96%; in the test on HepG2, 53%.
Take `Cc1cc(NCCC(=O)Nc2ccccc2)nc(NCc2ccccc2C)n1.O=C(O)C(F)(F)F`: the Inhibition is 100% with Plasmodium falciparum [1], 57% in the test with Plasmodium falciparum [2] and 6% with HepG2.
In the case of `CN1CCCN(c2ccnc3cc4c(cc23)N(C(=O)c2ccc(Cl)c(Cl)c2)CC4)CC1.Cl`, the figures for the Inhibition with Plasmodium falciparum [1], in the test on Plasmodium falciparum [2] and in the test on HepG2 were 100%, 73% and 20%, respectively.
With `Cc1ccccc1OCC(O)CN1CCC(C2CCN(CC(O)COc3ccccc3C)CC2)CC1` (stereo not given), the values for the Inhibition in the test with Plasmodium falciparum [1], in the test on Plasmodium falciparum [2] and with HepG2 were 100%, 51% and 12%, respectively.
The corresponding values for `COc1ccc(Nc2nccc(N3CCC(NC(=O)Nc4ccc5c(c4)OCO5)C3)n2)cc1` (stereo not given) are 98%, 57% and 27%.
Consider `Cc1noc(C)c1-c1cccc(CNCc2cccc(-c3ccc(-c4nc5ccccc5[nH]4)cc3)c2)c1.O=C(O)C(F)(F)F`, for which the values for the Inhibition with Plasmodium falciparum [1], in the test with Plasmodium falciparum [2] and in the test on HepG2 were 100%, 76% and 27%, respectively.
With `Cc1oc(-c2ccc(Cl)cc2)cc1C(=O)NCCC1CCN(CCCCCNC(=O)/C=C/c2ccc(Cl)c(Cl)c2)CC1`, the Inhibition with Plasmodium falciparum [1] worked out at 100%; with Plasmodium falciparum [2] it was 88%; in the test with HepG2 it was 100%.
Regarding `NCC1CCCN1Cc1cccc(-c2ccc(-c3nc4cc(C(F)(F)F)ccc4[nH]3)cc2)c1.O=C(O)C(F)(F)F` (stereo not given), the Inhibition is 100% with Plasmodium falciparum [1], 95% with Plasmodium falciparum [2] and 20% in the test on HepG2.
`Cc1cc(N[C@@H](CC(C)C)C(=O)NCCc2ccccc2)nc(NCCc2ccc(F)cc2)n1.O=C(O)C(F)(F)F`: the figures for the Inhibition with Plasmodium falciparum [1], with Plasmodium falciparum [2] and in the test on HepG2 were 98%, 53% and 12%, respectively.
Turning to `COCCNCC(O)Cn1c2ccc(Cl)cc2c2cc(Cl)ccc21` (stereo not given), the Inhibition in the test on Plasmodium falciparum [1] was found to be 95%; with Plasmodium falciparum [2], 74%; in the test with HepG2 it was 15%.
Take `CCn1c(-c2nonc2N)nc2c(-c3ccccc3)ncc(OCCCNCCCN3CCOCC3)c21.O=C(O)C(F)(F)F`: the Inhibition came out at 100% in the test on Plasmodium falciparum [1], 91% in the test on Plasmodium falciparum [2] and 28% in the test on HepG2.
The corresponding values for `O=C(Nc1ccc(Br)cc1)N(CCN1CCOCC1)CC(O)COCc1ccc(Cl)c(Cl)c1.O=C(O)C(F)(F)F` (stereo not given) are 94%, 52% and 16%.
As to `CS(=O)(=O)O.N#Cc1ccc(CNCCCCCCNCc2ccc(C#N)c3ccccc23)c2ccccc12`, the Inhibition with Plasmodium falciparum [1] was found to be 100%; in the test with Plasmodium falciparum [2], 96%; with HepG2, 51%.
As to `CS(=O)(=O)N(CC(O)Cn1c2ccc(Cl)cc2c2cc(Cl)ccc21)c1ccccc1` (stereo not given), the values for the Inhibition with Plasmodium falciparum [1], in the test with Plasmodium falciparum [2] and in the test on HepG2 were 100%, 98% and 2%, respectively.
For `Cc1ccc(C)c(NC(=O)NCCNc2ccnc(Nc3ccc(F)cc3)n2)c1`, the Inhibition stood at 97% with Plasmodium falciparum [1], 5% in the test on Plasmodium falciparum [2] and 21% in the test with HepG2.
`C[C@@H](NC(=O)c1nn(-c2ccc(Cl)cc2)c(=O)c2ccccc12)C(C)(C)C`: the Inhibition stood at 95% with Plasmodium falciparum [1], 20% with Plasmodium falciparum [2] and 7% in the test with HepG2.
With `CCCCN(CCCC)CCCN(CCCN(CCCC)CCCC)c1cc(C)nc(Nc2ccc3cc(Br)ccc3c2)n1.Cl`, the Inhibition with Plasmodium falciparum [1] is 100%; in the test on Plasmodium falciparum [2] it was 99%; in the test with HepG2, 52%.
Turning to `CC(C)N1CCN(CCCNc2c3ccccc3nc3ccccc23)CC1.Cl`, the figures for the Inhibition with Plasmodium falciparum [1], in the test with Plasmodium falciparum [2] and in the test with HepG2 were 100%, 1% and 29%, respectively.

One may read the Inhibition as how much of the control response was suppressed. Higher therefore signals a response far below the control.

The values are drawn from ChEMBL document CHEMBL1157539, “Thousands of chemical starting points for antimalarial lead identification” (Nature, 2010).
